In the library only some 1.7% were active in any assay of this set; here they are far more common.
LYPLA2 counter: counter-screen for PME1 inhibitors: inhibitors of human LYPLA2 | 320,000 compounds, 0.38% hits | AID 2177 | O95372 | inhibition, % at 5.9 µM | recombinant LYPLA2, FP-Rh probe fluorescence polarization;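 active = inhibition above the screen-wide mean plus 3 SD, limit set per campaign, cut at about 26% in these data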;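 also: 0% = LYPLA2 with DMSO and 100% = wells lacking LYPLA2 enzyme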
PAD4 inh: inhibitors of human PAD4 | recombinant PAD4, RCA probe fluorescence polarization | inhibition, % at 6.36 µM | 330,000 compounds, 0.41% hits | AID 485272;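 active = percent inhibition above a cutoff equal to the mean of all tested compounds plus 3 SD, cut at about 15% in these data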;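 also: 0% = PAD4 with RCA probe and DMSO and 100% = probe without PAD4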
GSTO1 counter: blocks human GSTO1 in RBBP9 counter-screen. P78417. recombinant GSTO1, activity-based probe fluorescence polarization. inhibition, % at 5.96 µM. 300,000 compounds, 1.1% hits. AID 1974;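 active = inhibition above the campaign mean inhibition plus 3 SD, cut at about 35% in these data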;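 also: 0% = GSTO1-1 with DMSO and 100% = wells lacking GSTO1-1 enzyme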
Target sequence (P78417 whole entry, looked up): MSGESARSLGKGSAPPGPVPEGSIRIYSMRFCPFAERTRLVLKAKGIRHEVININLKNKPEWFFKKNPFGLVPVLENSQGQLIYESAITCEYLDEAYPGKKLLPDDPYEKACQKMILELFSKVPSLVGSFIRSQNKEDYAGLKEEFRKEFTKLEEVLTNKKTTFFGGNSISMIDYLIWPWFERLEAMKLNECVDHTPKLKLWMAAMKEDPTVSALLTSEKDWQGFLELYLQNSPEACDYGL
LYPLA1 counter: blocks human lysophospholipase 1, a PME1 counter-screen; recombinant LYPLA1, FP-Rh probe fluorescence polarization; inhibition, % at 5.9 µM; O75608; 320,000 compounds, 0.16% hits; AID 2174;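 active = inhibition above the mean of all tested compounds plus 3 SD, set per campaign, cut at about 14% in these data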;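 also: inhibitors block serine hydrolase probe labeling of LYPLA1 so polarization falls; 0% = enzyme with DMSO and 100% = wells lacking LYPLA1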
EBNA-1 inhibitor: blocks EBNA-1 binding to DNA; inhibition, % at 14.8 µM; 300,000 compounds, 0.34% hits; EBNA-1 DNA binding, fluorescence polarization; in the data active = inhibition above about 28%
ZTA DNA inh: counter-screen for EBNA-1 inhibitors: inhibitors of Epstein-Barr virus ZTA; AID 2234; 320,000 compounds, 0.15% hits; ZTA-DNA binding, fluorescence polarization; inhibition, % at 11 µM; in the data active = inhibition above about 33%
Target sequence (P03206 whole entry, looked up): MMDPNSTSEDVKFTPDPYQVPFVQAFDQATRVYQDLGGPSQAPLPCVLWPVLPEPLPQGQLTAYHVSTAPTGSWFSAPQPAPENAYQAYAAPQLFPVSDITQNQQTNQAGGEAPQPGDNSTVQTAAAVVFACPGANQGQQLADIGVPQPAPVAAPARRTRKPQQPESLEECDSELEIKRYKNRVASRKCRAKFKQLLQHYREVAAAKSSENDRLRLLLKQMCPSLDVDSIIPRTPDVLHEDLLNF
LYPLA1 conf: counter-screen for PME1 inhibitors: confirmation of human LYPLA1 inhibitors; shares compounds with LYPLA1 counter; recombinant LYPLA1, FP-Rh probe fluorescence polarization; inhibition, % at 5.9 µM; 480 compounds, 69% hits; AID 2233;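 active = mean inhibition across replicates above the hit cutoff set in the primary screen, cut at about 15% in these data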;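 also: loss of FP-Rh probe labeling of LYPLA1 seen as lower polarization; 0% = LYPLA1 with DMSO and 100% = wells lacking LYPLA1 enzyme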
LYPLA2 confirm: counter-screen for PME1 inhibitors: confirmation of human LYPLA2 inhibitors. 1,100 compounds, 72% hits. shares compounds with LYPLA2 counter. AID 2232. inhibition, % at 5.9 µM. recombinant LYPLA2, FP-Rh probe fluorescence polarization;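 active = mean inhibition across replicates above the hit cutoff set in the primary screen, cut at about 26% in these data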;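 also: blocked labeling of the enzyme by serine hydrolase FP-Rh probe lowers polarization; 0% = enzyme with DMSO and 100% = wells lacking LYPLA2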
LYPLA2 gel ABPP: inhibitors of human LYPLA2; rhLYPLA2 in mouse brain proteome, gel ABPP FP-Rh; inhibition, % at 20 µM; shares compounds with LYPLA2 counter; 150 compounds, 30% hits;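 active = inhibition of LYPLA2 enzyme probe labeling above about 50%, limit read from the data; inactive = inhibition below that limit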;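 also: loss of FP-Rh probe labeling of the LYPLA2 gel band measured as band density; 0% = DMSO only control band and 100% = blank gel background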
PAD4 confirm: confirmation of human PAD4 inhibitors; shares compounds with PAD4 inh; recombinant PAD4, RCA probe fluorescence polarization; inhibition, % at 6.36 µM; 1,200 compounds, 28% hits; AID 488796;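 active = mean inhibition across replicates above the hit cutoff set by the earlier primary screen, cut at about 15% in these data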;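 also: inhibitors block active-site labeling by the probe so polarization falls; 0% = PAD4 with probe and DMSO and 100% = probe without PAD4 enzyme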
* = called active by the depositor; · = no result given.

SMILES	LYPLA2 counter	PAD4 inh	GSTO1 counter	LYPLA1 counter	EBNA-1 inhibitor	ZTA DNA inh	LYPLA2 confirm	others
O=C(CNS(=O)(=O)c1ccc(F)cc1)N1CCCCCC1	1	2	2	3	1	-1	·
Cc1cc(C(=O)NC(C)c2ccccc2)c2cc(F)ccc2n1 (stereo not drawn)	28*	-1	7	3	3	-4	13
COc1ccc(CCn2c(NCc3ccco3)nc3c2c(=O)[nH]c(=O)n3C)cc1	1	1	3	0	-2	-2	·
Nc1c(C(=O)NCc2ccccc2)c2nc3ccccc3nc2n1CCCN1CCOCC1	-8	-3	-3	-6	5	24	·
CN(C(=O)c1ccc(NC(=O)Cc2cccc([N+](=O)[O-])c2)cc1)C1CC1	18	35*	·	42*	·	-10	·	LYPLA1 conf=35*;PAD4 confirm=4
Cc1ncc([N+](=O)[O-])n1CC(=O)Nc1cccc(C(F)(F)F)c1	51*	-4	1	0	3	-9	41*
CCNc1cc(O)ccc1C	40*	122*	·	31*	·	6	8	LYPLA1 conf=15*;PAD4 confirm=53*
COc1ccc(CCN2CC(C(=O)NCc3nc4ccccc4n3C)CCC2=O)cc1 (stereo not drawn)	1	-2	-2	1	-10	2	·
Cc1ccc(Cl)cc1NC(=O)Cn1c(C)csc1=O	0	-3	·	-4	·	-25	·
O=C(Nc1ncccc1O)c1cccc(S(=O)(=O)N2CCc3ccccc32)c1	27*	1	-2	-1	3	-3	-5
CC(=O)Oc1cc2c3c(c1)/C(=C1/SC(=S)NC1=O)C(=O)N3C(C)(C)C=C2C	9	0	18	7	7	12	·
C=CCn1c(SCC(=O)N2CCCC2=O)nc2sc(CC)cc2c1=O	38*	33*	·	21*	·	-12	-3	LYPLA1 conf=4;PAD4 confirm=-3
CC(=O)Nc1ccc(NC(=O)COC(=O)c2c(-c3ccccc3)noc2C)cc1	-2	2	·	-8	·	-7	·
CCn1c(CSc2nnc(-c3ccncc3)n2C)nc2cc(C(=O)O)ccc21	41*	52*	34	37*	30*	43*	36*	LYPLA1 conf=41*;PAD4 confirm=62*
O=[N+]([O-])c1ccc(/C=N/N2CCCCC2)cc1	9	-1	3	5	-9	-2	·
CCCCCCCCOc1ccc(C2OC34CCCCC3C(C#N)(C#N)C2(C#N)C(=N)O4)cc1 (stereo not drawn)	26*	16*	14	17*	6	5	8	LYPLA1 conf=14*;PAD4 confirm=9
O=C(c1ccc(CNS(=O)(=O)c2ccccc2)cc1)N1CCN(Cc2ccccc2)CC1	33*	4	3	0	5	-12	32*
O=c1cc(Cl)c(-c2ccccc2)nn1Cc1ccc(Cl)cc1	26*	-4	-4	0	3	3	35*
CCCCC1OC23CCCCC2C(C#N)(C#N)C1(C#N)C(=N)O3 (stereo not drawn)	17	25*	7	15*	8	-21	·	LYPLA1 conf=2;PAD4 confirm=17*
COc1cccc(C(=O)CC(C#N)c2ccc(F)cc2)c1 (stereo not drawn)	4	3	2	-2	-2	-17	·
Oc1c(Br)cc(Cl)cc1C=Nc1ccc(N2CCOCC2)cc1	0	14	21	-2	2	12	·
COC(=O)[C@H](Cc1c[nH]c2ccccc12)NC(=O)Nc1ccccc1OC	0	-6	7	-3	-16	-3	·
Cc1ccc(C(=O)N/N=C/c2ccc(-c3cccc(Cl)c3)o2)cn1	-20	-4	-7	-11	-8	-6	·
CN(C(=O)c1ccc(NC(=O)Cc2ccc(NC(=O)C3CCCN(C(=O)C4CC4)C3)cc2)cc1)C1CC1 (stereo not drawn)	60*	1	·	3	·	-14	61*	LYPLA2 gel ABPP=45
Cc1ccc(NC(=S)NCc2ccc(Cl)cc2)c(C)c1	-3	-2	5	-1	-7	8	·
SMILES	LYPLA2 counter	PAD4 inh	GSTO1 counter	LYPLA1 counter	EBNA-1 inhibitor	ZTA DNA inh	LYPLA2 confirm	others
CC1CCCN(C(=O)CN2C(=O)C(C)Oc3ccccc32)C1 (stereo not drawn)	29*	4	2	5	17	12	-3
CC(OC(=O)c1nc(Cl)ccc1Cl)C(=O)NC1CCCCC1C (stereo not drawn)	20	25*	·	16*	·	-16	·	LYPLA1 conf=-2;PAD4 confirm=4
O=C1NC(Cc2ccccc2)c2nc3ccc(Cl)cc3c(=O)n2-c2ccc(Cl)cc21 (stereo not drawn)	26*	-4	·	-5	·	-9	-11
O=C(CSc1ccc(-c2ccc(F)cc2)nn1)NC1CCCCC1	-2	-3	2	-4	4	8	·
C=CCc1ccccc1OCC(O)CN1CCN(CCN2C(=O)c3cccc4cccc(c34)C2=O)CC1 (stereo not drawn)	27*	2	-3	5	2	-9	37*
Cc1c(NC(=O)COC(=O)CCC(=O)c2ccc(Cl)cc2)c(=O)n(-c2ccccc2)n1C	-1	0	-2	0	-1	-19	·
Cc1cc(Br)c(NC(=O)c2c(-c3c(Cl)cccc3Cl)noc2C)c(Br)c1	4	-1	0	-5	2	6	·
O=C1c2cccc3c(O)ccc(c23)C(=O)N1Cc1ccccc1	31*	40*	9	21*	-4	0	·	LYPLA1 conf=24*;PAD4 confirm=50*
Cc1ccc2nc(-c3ccc(NC(=O)COC(=O)c4ccc([N+](=O)[O-])o4)cc3)sc2c1	-9	1	4	-7	-1	7	·
CCCN(C(=O)Cn1ncc2c(=O)oc3ccccc3c21)c1cccc(C)c1	6	1	3	-4	-15	-7	·
Cc1cc(N)ccc1-n1c(C)ccc1C	85*	90*	82*	56*	29*	55*	4	LYPLA1 conf=4;PAD4 confirm=-1
O=C(NNc1ccccc1[N+](=O)[O-])Nc1ccc(Cl)c(Cl)c1	49*	-5	-5	-10	-7	-6	44*
O=C(COC(=O)c1ccc(O)cc1)c1ccc(S(=O)(=O)N2CCCCC2)cc1	44*	-1	·	4	·	2	35*

Bioassay records deposited in PubChem BioAssay by The Scripps Research Institute Molecular Screening Center.
